Measurements as given in ChEMBL document CHEMBL4513216, “Probing the Open Global Health Chemical Diversity Library for Multistage-Active Starting Points for Next-Generation Antimalarials” (ACS Infect Dis, 2020).
The whole screen tested about 69,000 compounds, of which about 8,600 (12%) showed an effect of 50% or more. Shown is part of a subset that was picked to be rich in strong results.

test system: Plasmodium berghei; assay: Screen against P. berghei liver stage (PbLuc), transformed with Luciferase, at 10uM; assay type: functional, HepG2; conditions: tested at 10 uM

SMILES | INHIBITION [%]
CCn1nc(C)c(NC(=O)CN2CC[C@H](CO)[C@@H](O)C2)c1C | 10.6
Cn1cc(C(=O)N2CCC(c3cc(CCO)n(C)n3)C2)cn1 (stereo not given) | 0.696
CCC(C)Oc1ccc(CNCCNC(C)=O)cc1OC (stereo not given) | 40.7
COc1ccc(S(=O)(=O)N2CCOC(Cn3ccnc3)C2)cc1 (stereo not given) | 8.12
O=C(Nc1nnc(C(F)F)s1)NC(CCO)c1cccs1 (stereo not given) | 13.8
CC(NC(=O)NCCNc1ccccn1)c1cccs1 (stereo not given) | 19.6
Cc1nccc(N2C[C@@H](CN3CCCC3)[C@@H](CO)C2)n1 | 13
Nc1nc2c(c(NC3CCCC3)n1)CCN(C(=O)C1CCOC1)CC2 (stereo not given) | 97.2
CC(C)c1noc(CN(Cc2ccccc2)C2CC2)n1 | 54.5
CC(C)CCNC(=O)CNC(=O)N1CCc2c([nH]c3ccc(Cl)cc23)C1 | -2.13
CC(=O)NS(=O)(=O)c1ccc2c(c1)N(C)CCC2 | -56.6
Cc1nn(C)c(Cl)c1CNCc1cccnc1N1CCN(C)CC1 | 13.4
Cc1csc(N(C)C(=O)C(c2c(F)cccc2Cl)N(C)C)n1 (stereo not given) | 9.04
COc1cc(N2C[C@H]3CN(C(=O)c4cnccn4)C[C@H]3C2)ncn1 | -1.15
CCc1nnc(CN2CCC(C3CCCCCN3C(C)=O)CC2)o1 (stereo not given) | 40.6
CC(Cn1cccn1)NC(=O)NCc1cccnc1OC1CCCC1 (stereo not given) | -21.7
COc1ccc(-c2noc(C3=NN(C)C(=O)CC3)n2)cc1OC | -17.8
OCCN1CCCC(c2nccnc2Oc2ccc(F)cc2)C1 (stereo not given) | 20.8
CC(=O)N(C)Cc1cccc(NC(=O)N(C)CCc2cccs2)c1 | -6.34
N#Cc1ccccc1OCCN1CCC(N2CCNC2=O)CC1 | 24
CC(C)c1noc(CN(Cc2ccccc2F)C2CC2)n1 | 16.8
O=C(NC1CCN(c2ccc(-c3ccccc3F)nn2)C1)c1ccc[nH]1 (stereo not given) | 12.4
COc1ccc(-c2noc(CNC(C)Cn3cccn3)n2)c(OC)c1 (stereo not given) | 53.8

SMILES | INHIBITION [%]
c1cnn(CC2CCCN2c2ncnc3sccc23)c1 (stereo not given) | 79.7
Cc1ccc2c(n1)N(CC1CC1)CCN(C(=O)c1ccncc1F)C2 | -37.4
CCOCCS(=O)(=O)c1nnc(NCCOC)s1 | 12.2
O=C(NCc1nnc2n1CCC2)c1ccc(Br)s1 | 49.4
Cc1cc(NCCN2CCNC2=O)nc2cc3c(cc12)CCC3 | 59.5
COc1cccc(-c2noc(-c3ccc(NCCCN)nc3)n2)c1OC | 46.7
CC(C)[C@H]1CN(Cc2nccn2C)C[C@@H]1NC(=O)COCC(N)=O | 44.9
Cn1ccnc1CN1CCC2(CC1)CCN(c1cncnc1)C2=O | 8.93
Cc1n[nH]c2c1C(c1ccc(Cl)cc1)SCC(=O)N2 (stereo not given) | 46.7
CCn1cc(-n2cc3nc(N)[nH]cc-3c2=O)cn1 | -8.69
Cc1nccn1-c1ccc(CNS(=O)(=O)N2CCCC(C)C2)cn1 (stereo not given) | 37.7
Fc1ccc(-c2cnc(C3CCNCC3)cn2)cc1 | 37.85
Cc1cc(N2CCC3(CC2)C(C(=O)O)CC(=O)N3C)nc2ccccc12 (stereo not given) | 9.56
CCCc1n[nH]c(C2CN(C(=O)c3cc(C4CC4)on3)CCO2)n1 (stereo not given) | 14
c1cnc(N2CCO[C@H]3[C@H](OCC4CC4)CC[C@@H]32)nc1 | 21.6
CN(C)c1ncccc1CNC(=O)NCc1ccc(Cl)s1 | -10.1
c1coc(-c2noc(CN3CCCC3Cn3cncn3)n2)c1 (stereo not given) | 31.8
O=C(c1ccc(O)cc1)N1C[C@@H]2OCCN(c3ncccn3)[C@@H]2C1 | -15.2
Cc1cnn(CC(C)NCc2ccc(OCc3cccnc3)cc2)c1 (stereo not given) | 58.5
Cc1cccc(C(=O)N2CCC3(CC(C(=O)N(C)C(C)C)=NO3)C2)c1 (stereo not given) | 6.72
CCOCCN1CCN(Cc2nc(C3CC3)no2)CC1CC (stereo not given) | 38.7
CC(NC(=O)NCCCN1CCCC1)c1nncn1C (stereo not given) | 0.914
CC1CCN(Cc2ccccc2CNC(=O)C2CNC(=O)N2)CC1 (stereo not given) | 13.8

SMILES | INHIBITION [%]
Fc1ccc(-c2noc([C@@H]3Cc4nc[nH]c4CN3)n2)cc1 | -9.26
COCCNC(=O)[C@H]1CN(Cc2scnc2C)C[C@H]2OCC[C@@H]12 | -44.8
CC(C)CCN1CCNC(=O)C1CC(=O)NCCc1cc(O)ncn1 (stereo not given) | 12.8
CCSCCN1CCCN(S(C)(=O)=O)CC1 | 37.7
Cn1ccnc1C(O)c1ccccc1N1CCN(Cc2ccsc2)CC1 (stereo not given) | 53.75
CCN1CCCC(O)(c2nc(C)c(CCOc3ccccc3Cl)s2)CC1 (stereo not given) | 28
CC(C)CCn1[nH]c(CNc2ccc(F)cc2)nc1=O | 15.1
COC(=O)c1ccc(C(=O)NCC2(O)CCOCC2)cc1 | 36.3
CCOCC(=O)N1CCC(Oc2ccc(C(F)(F)F)cn2)CC1 | 11.8
NC(=O)c1ccc(N2CCCCC2)c(NC(=O)c2cc(F)ccc2F)c1 | 93.1
COCCN(C)C(C(=O)O)c1ccc(C)c(C)c1 (stereo not given) | 19.4
Cc1noc(C2(C)CCCN(C(=O)C(C)C)C2)n1 (stereo not given) | 12.8
Cc1cc(CN2C[C@@H]3COC[C@]3(CNC(=O)N3CCCC3)C2)no1 | 70.7
Cc1nnc(CN(Cc2ccco2)Cc2cccc3c2OCO3)n1C | -16.4
Cc1n[nH]c2c1C(c1ccc(F)cc1)SCC(=O)N2 (stereo not given) | 23.5
Cc1cc(=O)c2cc(F)ccc2n1CC(=O)O | 71.3
CCc1ccc(CCNc2ncnc3c2CCN(C(=O)C2CC2)C3)cc1 | 71.1
CCC1=N[C@@]2(CC[C@@H]3CN(Cc4cccc(Cl)c4)C[C@@H]32)C(=O)N1C | 30.3
Cc1csc(C(C)(C)NCCOc2ccc(CC#N)cc2)n1 | 58.1
CCc1noc(C2CCCCN2C(=O)c2ccc3c(c2)OCO3)n1 (stereo not given) | 7.66
COCC1CN(C(=O)c2cccc(C)n2)Cc2nccn2C1 (stereo not given) | 24
COc1ccc(C(=O)NCCN(C)C)c(I)c1 | -0.217
CNC(=O)C1(c2cnccn2)CCCN1C(=O)c1ccccc1F (stereo not given) | 13.5

SMILES | INHIBITION [%]
Cc1ccc(CN2Cc3c(cnn3C)C(COCC3CC3)C2)s1 (stereo not given) | 65.6
COc1cccc(CNc2cc(CO)ccc2Cl)c1 | 42.6
CC(=O)c1ccc(S(=O)(=O)N2CCCC2CN2CCCC2)cc1 (stereo not given) | 51.1
Cc1nc(C(=O)N2CCCC(c3ccc4sc(N)nc4n3)C2)co1 (stereo not given) | 5.56
Cc1c(C)n(CC(O)CN2CCOCC2)c2c(Cl)cccc12 (stereo not given) | 56.5
COc1ccc(NC(=O)CCSc2ccc3nncn3n2)c(OC)c1 | 28.1
COC1CCN(C(=O)Nc2ccccc2)CC(=O)N(C)c2ccccc21 (stereo not given) | 55.5
Cc1nc(CNC(=O)NCC(O)c2ccccc2)cs1 (stereo not given) | 11.2
O=C(O)CC1COCCN1C(=O)C1(c2ccc(Cl)cc2)CCC1 (stereo not given) | 1.74
CC1(C)CC1(C(=O)N1CC(c2cccnc2)C1)c1ccc(F)cc1 (stereo not given) | 21.2
CCc1cnc(N2C[C@H](OCc3csc(C)n3)[C@H]3COC[C@H]32)nc1 | 40.8
O=C1CCNc2cc3c(cc2CN1Cc1ccco1)OCO3 | 4.82
COCCN1CCN(c2ncnc3nc(C)cc(C)c23)CC1 | -14.1
COC(=O)NCC(=O)N1CCc2cc(Cl)cc(Cl)c2C1 | -10.9
NC(=O)C1CCN(Cc2ccc(S(=O)(=O)N3CCCC3)o2)CC1 | 16.5
c1cnc(N2CCO[C@H]3CN(CC4CCOC4)C[C@H]32)cn1 (stereo not given in full) | 44.8
CCCc1nc(N(C)CCc2noc(C(C)C)n2)c2cnn(C)c2n1 | 42.3
Cc1nn(C)cc1-c1ccnc(N(C)Cc2cccs2)n1 | 35.5
Cc1cc(C(=O)N2CCc3nnc(N)cc3C2)c(C)n1C1CC1 | -15.8
COc1cccc(COCC(=O)N2CCCCCC2)c1 | -51.075
Cn1c(N)nnc1SCc1c(F)cccc1Br | 55.4
C=C(C)COc1cccc(C(=O)NC(C)c2nnn[nH]2)c1 (stereo not given) | 52.1
CN1CCCN(c2ccc(F)cc2CNC(=O)c2cccnc2)CC1 | -12.2

SMILES | INHIBITION [%]
COCc1ccc(CNc2cncc(-n3cccn3)n2)cc1 | -21.9
CC(C)c1nc(CCn2cncn2)n(-c2ccc3c(c2)OCCO3)n1 | 3.96
CC(=O)N1CCN(c2cnnc(N3CCCC3)c2)CC1 | 31.9
CC(=O)N1CCN(c2ncnc3cc4c(cc23)OCCO4)CC1 | 36.6
c1cc(NCc2cscn2)cc(OCCN2CCCCC2)c1 | 56.1
CN(Cc1ccccc1)S(=O)(=O)N1C[C@H](C2CC2)[C@@H](N)C1 | -43.1
O=C(c1cccnc1)N1CCOC(c2ccc(-c3cncnc3)cn2)C1 (stereo not given) | 31.6
COC(=O)Cn1c(=O)cc(C(F)F)c2c(C)nn(CC(F)F)c21 | -12.975
CCN(CC1COc2ccccc2O1)C(=O)NCCCn1cncn1 (stereo not given) | 10.17
Cc1ccc(CNCC2CNc3cc(C)nn3C2)cn1 (stereo not given) | 33.35
CCCn1nccc1NC(=O)CN1CCCC1c1cccn1C (stereo not given) | 25.1
CCc1ccc(S(=O)(=O)Nc2cn(C)cc(Br)c2=O)cc1 | 25.3
COCCO[C@@H]1CCN(C(=O)c2ccnnc2)[C@H]1Cc1cnn(C)c1 | 53.4
CN(C)c1nccc(C2CCN(c3ncccn3)CC2)n1 | 76.8
CC(C)Cc1nc(OCC(=O)O)c(C#N)c2c1CCCC2 | 43.4
CN(C)C(=O)N1CCC(c2nc3ccc(N4CCCC4)cn3n2)CC1 | 47.9
COCC(=O)NCc1cccc(OCCN(C)C2CCOCC2)c1 | 88.1
Cc1ccc([C@@H]2CN(S(=O)(=O)c3ccccc3)C[C@H]2N(C)C)cc1 | 0.818
CCc1ncc(C(=O)N2CC[C@H]3CC[C@@H](C2)N3C)cn1 | 61.4
Cc1ccc(CN2CCN(C(=O)c3ccc(CO)cc3)C(C)C2=O)cc1 (stereo not given) | 60.3
Cc1cnn(CC2CCCN2C(=O)c2c(F)cccc2Cl)c1 (stereo not given) | -59.4
Cc1n[nH]c(C)c1NC(=O)CN1CCc2c(nc(C(C)C)n2C)C1 | -2.48
CCN1C[C@@H]2[C@@H](OC)CCN(S(=O)(=O)c3ccccc3)[C@@H]2C1 | 17.6
